About 79,000 compounds went through this panel and 15% of them were active in at least one assay; those are over-represented in the sample as a whole. A number with no mark means an inactive call. Activity calls are given as the source filed them. Cut-off read from the data, not from the text of the source: active = growth inhibition above about 70%; inactive = the rest.
Key:
[1] = NCI Yeast Anticancer Drug Screen. Data for the rad50 strain (AID 155);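 note: 0% = growth of vehicle-only cultures of the same strain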; conditions: S. cerevisiae rad50 strain growth inhibition, active compounds read high
How it was run: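 Yeast carrying a defined DNA repair defect were exposed to test compounds, and growth was compared with vehicle-treated controls to give percent inhibition.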

[2] = NCI Yeast Anticancer Drug Screen. Data for the mec2-1 strain (AID 157); conditions: S. cerevisiae mec2-1 strain, active compounds read high
How it was run: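 Test agents were screened against the mec2-1 yeast strain, with defined DNA repair or cell cycle alteration. Growth was scored as inhibition against vehicle-only controls.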

[3] = NCI Yeast Anticancer Drug Screen. Data for the sgs1 mgt1 strain (AID 161);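 note: 0% = growth of cultures given vehicle only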; conditions: S. cerevisiae sgs1 mgt1 strain, active compounds read high
How it was run: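 Read-out: growth inhibition vs vehicle controls. Cells: mutant yeast strain deficient in DNA damage repair.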

[4] = NCI Yeast Anticancer Drug Screen. Data for the cln2 rad14 strain (AID 165);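 note: 0% = growth equal to vehicle treated cultures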; conditions: S. cerevisiae cln2 rad14 strain, active compounds read high
How it was run: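 Growth of compound-exposed yeast (cln2 rad14 genotype) measured and expressed as inhibition relative to vehicle.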

[5] = NCI Yeast Anticancer Drug Screen. Data for the bub3 strain (AID 167); conditions: S. cerevisiae bub3 mutant strain, active compounds read high
How it was run: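 Compounds were applied to a genetically altered yeast strain carrying a cell-cycle control defect. Growth inhibition was scored against vehicle-treated controls.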

[6] = NCI Yeast Anticancer Drug Screen. Data for the mlh1 rad18 strain (AID 175); conditions: S. cerevisiae mlh1 rad18 strain growth inhibition, active compounds read high
How it was run: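 In this whole-cell yeast screen, a strain with altered DNA damage repair is challenged with compound, and its growth is measured against matched vehicle-treated controls.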

[7] = at 5.0 µM (retest, dose inferred, filed as 0.5)
[8] = at 50.0 µM (retest, dose inferred, filed as 5.0)

SMILES	growth inhibition [1, 7] [%]	growth inhibition [1, 8]	growth inhibition ([1]; at 50.0 µM)	growth inhibition [2, 7] [%]	growth inhibition [2, 8]	growth inhibition ([2]; at 50.0 µM)	growth inhibition [3, 7] [%]	growth inhibition [3, 8]	growth inhibition ([3]; at 50.0 µM)	growth inhibition [4, 7] [%]	growth inhibition [4, 8]	growth inhibition ([4]; at 50.0 µM)	growth inhibition [5, 7] [%]	growth inhibition [5, 8]	growth inhibition ([5]; at 50.0 µM)	growth inhibition [6, 7] [%]	growth inhibition [6, 8]	growth inhibition ([6]; at 50.0 µM)
O=[N+]([O-])/C(Cl)=C(/C(Cl)=C(Cl)Cl)N1CCCCC1	-3	16%	28.6%	8	25%	11.7%	14	27%	34.1%	13	22%	1.5%	22	34%	23.6%	2	27%	43.1%
O=C(Nn1c(-c2ccccc2)nc2ccccc2c1=O)c1ccccc1O	-4	49%	73.4% (active)	-14	51%	64.2%	3	59%	79.5% (active)	9	59%	77.8% (active)	-11	80% (active)	78.2% (active)	-1	79% (active)	69.8%
COc1ccc(CSC(=S)Nc2ccccc2C(F)(F)F)cc1	8	93% (active)	98.3% (active)	6	97% (active)	99.2% (active)	1	99% (active)	99.2% (active)	-1	94% (active)	98.6% (active)	-3	96% (active)	99% (active)	4	95% (active)	99% (active)

Source: PubChem BioAssay (NCI)
